Assay outcomes as filed in PubChem.
LGR2 inh – Drosophila LGR2 receptor signaling inhibition; HEK293 LGR2, CRE-luciferase, bursicon-stimulated, 4 h; inhibition, % at 9.99 µM; 380,000 tested, 0.35% active; AID 720647;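 active = drop in luminescence signal, shown as inhibition above about 50% in the replicate tests, limit read from the data, passing the limit was not always enough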;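 also: agonist challenge used bursicon conditioned medium at about half maximal strength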
TROY signal inh – inhibitors of TROY-dependent NF-kB signaling. Q293 LMP1-TROYcd NF-kB luciferase reporter, 4 h. inhibition, % at 10 µM. 360,000 tested, 0.98% active. AID 1347056;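 active = compounds whose plate-normalised and pattern-corrected inhibition of the luciferase reporter signal at the single screening dose is 50% or more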
HSP90 inh – blocks HSP90-mediated luciferase refolding in reticulocyte lysate | AID 1789 | 290,000 tested, 0.91% active | inhibition, % at 5.6 µM | Rabbit reticulocyte lysate, luciferase refolding luminescence, 3 h;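 active = inhibition above the screen-wide mean plus 3 SD, computed separately per campaign, cut at about 16% in these data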;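 also: inhibitors lower the luminescence because luciferase stays unfolded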
TWEAK-Fn14 inh – inhibitors of TWEAK-Fn14 interaction signaling; TWEAK-stimulated Fn14 reporter cells, luciferase luminescence, 8 h; inhibition, % at 10 µM; 360,000 tested, 2% active; AID 1159606; in the data active = inhibition above about 50%
HSP90 inh confirm – HSP90 inhibition, confirmation assay | shares compounds with HSP90 inh | rabbit reticulocyte lysate, luciferase refolding luminescence, 3 h | inhibition, % at 5.9 µM | 2,300 tested, 64% active | AID 1846; in the data active = inhibition above about 18%
FLuc counter – blocks native firefly luciferase in HSP90 counter-screen; shares compounds with HSP90 inh; purified native firefly luciferase, luminescence; inhibition, % at 5.9 µM; 2,300 tested, 48% active; AID 1847;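 active = inhibition above the mean inhibition of all tested sample wells plus 3 SD, cut at about 10% in these data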
Target sequence (P08659 whole entry, looked up): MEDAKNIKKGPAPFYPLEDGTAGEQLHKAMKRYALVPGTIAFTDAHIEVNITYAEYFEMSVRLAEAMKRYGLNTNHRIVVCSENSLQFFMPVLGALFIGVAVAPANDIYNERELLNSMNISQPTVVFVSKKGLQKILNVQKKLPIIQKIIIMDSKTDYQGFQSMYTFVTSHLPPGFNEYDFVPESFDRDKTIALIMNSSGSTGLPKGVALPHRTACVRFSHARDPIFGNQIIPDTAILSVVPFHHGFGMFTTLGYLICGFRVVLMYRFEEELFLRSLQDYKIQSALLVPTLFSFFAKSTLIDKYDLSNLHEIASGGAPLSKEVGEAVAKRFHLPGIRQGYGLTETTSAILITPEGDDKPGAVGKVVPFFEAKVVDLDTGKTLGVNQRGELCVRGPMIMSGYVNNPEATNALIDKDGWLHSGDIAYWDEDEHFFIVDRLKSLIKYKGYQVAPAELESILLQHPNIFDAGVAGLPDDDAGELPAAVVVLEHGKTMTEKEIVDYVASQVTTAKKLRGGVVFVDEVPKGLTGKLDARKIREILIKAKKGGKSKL
Hits are given with their value; – = inactive; ? = inconclusive; · = no result shown. Most compounds without a hit are left out; they make up all but 2.2% or so of the library.

SMILES | LGR2 inh | TROY signal inh | HSP90 inh | TWEAK-Fn14 inh | HSP90 inh confirm | FLuc counter
O=C(OCc1ccc(Br)cc1)c1cccnc1 | – | – | 41 | – | – | –
NC(=O)c1ccsc1NC(=O)COC(=O)Cc1c[nH]c2ccccc12 | – | – | · | – | · | ·
Cc1ccc(CSc2ncn(-c3ccccc3)n2)cc1 | · | – | – | – | · | ·
N#C[C@@H]1[C@H](c2ccc(C3=CCCCC3)cc2)[C@H](CO)N1C(=O)c1ccccn1 | – | · | · | · | · | ·
CO[C@H]1CN(C)C(=O)c2ccc(NC(=O)C3CCOCC3)cc2OC[C@H](C)NC[C@@H]1C | – | · | · | · | · | ·
COc1ccccc1C(=O)Nc1nc2ccccc2[nH]1 | 103 | 89 | 98 | 107 | 97 | 92
CC(=O)c1ccc(NC(=O)Cn2cnc(S(=O)(=O)N3CCCC3)c2)cc1 | · | – | 26 | – | – | –
CC(C)NC(=O)Nc1ccc2c(c1)CC(=O)N([C@H](C)CO)C[C@@H](C)[C@@H](CN(C)S(=O)(=O)c1ccccc1)O2 | – | · | · | · | · | ·
CSc1ccccc1NC(=O)c1ccc(CN2CCOCC2)cc1 | – | – | – | – | · | ·
COc1ccc(NC(=O)C2CC(=O)N/C(=N/N=C/c3ccco3)S2)cc1 (stereo unspecified) | – | – | – | – | · | ·
C[C@@H]1CN([C@@H](C)CO)C(=O)c2cc(C3=CCCC3)cnc2O[C@H]1CN(C)C(=O)Cc1ccncc1 | – | · | · | · | · | ·
Nn1cnnc1N/N=C\c1ccc(-c2ccccc2[N+](=O)[O-])o1 | – | – | 76 | – | – | –
CCN(C=NC1=NN(c2cccc(C(F)(F)F)c2)CC1)CC | – | – | 22 | – | – | –
O=C(COC(=O)c1nsc(Cl)c1Cl)NC1CCCC1 | – | – | 23.5 | – | – | –
N#C[C@@H]1[C@H](c2ccc(C3=CCCCC3)cc2)[C@H](CO)N1C(=O)c1cccc(F)c1 | – | · | · | · | · | ·
NS(=O)(=O)c1ccc(CNC(=O)/C=C/c2ccc(S(=O)(=O)N3CCOCC3)cc2)cc1 | – | – | – | – | · | ·
CC1(C)Cc2ccccc2C2=NNC(=O)C2=N1 | – | – | 17 | – | 34 | –
Cc1ccsc1C(=O)OC1CCOC1=O (stereo unspecified) | · | – | – | – | · | ·
COc1cccc(C#Cc2ccc3c(c2)O[C@@H](CN(C)C)[C@@H](C)CN([C@H](C)CO)S3(=O)=O)c1 | – | · | · | · | · | ·
CC(=O)Oc1ccc(/C=C/c2nc3ccccc3c(=O)o2)cc1 | 59 | 50 | 28 | 79 | 32 | –
O=C(COc1ccc(Br)cc1Cl)NC(=S)N1CCc2ccccc21 | – | – | – | – | · | ·
Cc1ccc2nc(Nc3nc(CSc4nnnn4-c4ccccc4)cc(=O)[nH]3)nc(C)c2c1 | · | – | – | – | · | ·
C[C@@H]1CCCCO[C@@H](CN(C)C(=O)Nc2ccccc2)[C@H](C)CN([C@@H](C)CO)C(=O)c2cc(NC(=O)Nc3ccc(F)cc3)ccc2O1 | – | · | · | · | · | ·
Cc1ccccc1NC(=O)c1cccc(NC(=O)c2ccco2)c1 | – | – | – | – | · | ·
C[C@@H]1CN([C@H](C)CO)C(=O)c2cc(NC(=O)Cn3cnnn3)ccc2O[C@@H]1CN(C)S(=O)(=O)c1ccc(Cl)cc1 | – | · | · | · | · | ·
SMILES | LGR2 inh | TROY signal inh | HSP90 inh | TWEAK-Fn14 inh | HSP90 inh confirm | FLuc counter
Cc1c(/C(O)=C2\C(=O)C(=O)N(CCN(C)C)C2c2ccco2)cnn1-c1ccccc1 (stereo unspecified) | · | – | 52 | – | 21 | 10
CSc1ccccc1C(=O)Nc1nc2ccccc2[nH]1 | – | – | – | – | · | ·
CC(C)CC1C(C#N)=C(N)Oc2n[nH]c(-c3cccs3)c21 (stereo unspecified) | · | – | 18 | – | – | –
O=C(OCc1ccc(Br)cc1)c1ccncc1 | – | – | – | – | · | ·
CC(=O)N1CCCc2cc(S(=O)(=O)N3CCCC(C(=O)N4CCN(c5ccccc5)CC4)C3)ccc21 (stereo unspecified) | – | – | – | – | · | ·
Cc1nc(NC(=O)c2ccccc2)sc1-c1csc(Nc2cccc(Cl)c2)n1 | · | · | 42 | · | 27 | –
O=C(NCCc1nnc2ccc(NCc3ccc(Cl)cc3)nn12)c1ccccc1 | – | – | 20 | – | – | –
COc1ccc(CC(=O)Oc2cc(C)ccc2C)cc1 | – | – | 17 | – | – | –
O=C(c1ccncc1)N1CC2(C1)[C@@H](c1ccccc1)[C@@H](CO)N2C(=O)CC1CC1 | – | · | · | · | · | ·
O=C(c1ccc(CSc2nc3ccncc3[nH]2)cc1)N1CCCCCC1 | – | – | 26.8 | – | 50.9 | 27.1
C=CCN=c1scc(-c2ccco2)n1/N=C/c1ccc(O)c(O)c1O | – | – | 17 | – | 25 | –
O=C(NCCc1ccccc1)c1ccc2nccnc2c1 | 68.5 | 56.6 | 39.8 | 93.4 | 52.4 | 41.0
COc1cc(/C=C2\CC(C(C)(C)C)C/C(=C\c3cc(OC)c(OC)c(OC)c3)C2=O)cc(OC)c1OC (stereo unspecified) | – | – | 19 | 64 | 20 | –
CCCCN(C)C(=O)c1cc2cc3ccc(OC)cc3nc2s1 | · | – | 30 | 74 | 39 | 27
COc1cccc2cc(-c3nc4ccccc4o3)c(=O)oc12 | – | – | 19 | – | 18 | –
CN(C)c1ccc(C(=O)Nc2nc3c(s2)CCCC3)cc1 | ? | – | 27.1 | 72.4 | 58.9 | 58.2
Cc1cc(C(=O)N2CCN(c3ccc(C(F)(F)F)cn3)CC2)c(C)o1 | – | – | – | – | · | ·
COc1cccc(/C=N/NC(=S)Nc2cccc(C(=O)O)c2)c1O | 66 | – | 25 | – | 50 | 27
C=CCn1c(C)cc(C(=O)COC(=O)[C@@H](NC(=O)c2ccccc2Cl)C(C)C)c1C | ? | – | 26.6 | 54.5 | 53.7 | 43.1
Cc1nc(NC(=O)c2ccccc2)sc1-c1csc(Nc2ccc(F)cc2)n1 | · | · | 44 | · | 31 | –
Cc1ccc(C(=O)Nc2ccc(N3CCN(C)CC3)cc2)cc1C | – | 57.2 | 21.8 | 75.3 | 29.4 | 22.7
CC(=O)c1c(N2CCCC2)[nH]c(-c2ccccc2)nc1=S | – | – | – | – | · | ·
O=C(NC1CCCCC1)NC1(C(=O)NCCCN2CCOCC2)CCCCC1 | · | – | 27.0 | – | – | –
CC1Cc2cc(/C(O)=C3/C(=O)C(=O)N(CCN4CCOCC4)C3c3cccc(O)c3)ccc2O1 (stereo unspecified) | · | – | 18 | – | 18 | –
COc1ccc(C(=O)/C=C/c2ccc(OC)c(COc3ccc(F)cc3)c2)cc1 | – | – | 24 | – | 21 | –
CC(=O)N(C)C[C@H]1Oc2cc(C#CC3CCCC3)ccc2S(=O)(=O)N([C@H](C)CO)C[C@H]1C | – | · | · | · | · | ·
C[C@@H](NC(=O)C[C@@H]1C[C@H]2c3cc(NC(=O)c4cccnc4)ccc3O[C@H]2[C@H](CO)O1)c1ccccc1 | – | · | · | · | · | ·
CN(C)c1ccc(-c2cc(O)c3ncccc3c2)cc1 | – | – | · | – | · | ·
